Insulin prom inh = TRM-6 insulin promoter activity inhibition; TRM-6 cells (human fetal islet line), insulin promoter-eGFP reporter, imaging; reporter expression induced with tamoxifen; inhibition, % at 2 µM; 130,000 compounds, 0.9% hits;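 active = inhibition above the mean plus 3 SD, with well images judged a real hit on visual review, cut at about 60% in these data, passing the limit was not always enough; inconclusive = inhibition over the cutoff but images rejected on review; inactive = inhibition not above the cutoff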
Measles CPE = protection of cells from measles virus; 140,000 compounds, 1.5% hits; Measles virus-infected cells, CPE protection, absorbance; AID 841; protection (pct of control), % at 4 µM; in the data active = protection mostly above about 24%, no sharp cut-off; inactive = mostly below about 26%
sdo1 growth = compounds rescuing growth of sdo1-depleted yeast, bone marrow failure model | AID 817 | 140,000 compounds, 0.21% hits | S. cerevisiae sdo1-depleted JHY4D growth rescue, OD600 30 h; active compounds read high; pdr5 snq2 efflux-pump mutant strain | z-score at 10 µM;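 active = z-score above 3 at both the 24 hr and the 30 hr optical density reads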;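 also: z-score against mean and SD of all compound wells on the same plate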
ROMK primary = modulators of human ROMK potassium channel | 130,000 compounds, 2% hits | Tet-inducible ROMK, thallium flux fluorescence; actives lie on both sides | B-score at 10 µM;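 active = signal ratio slope over the read window, or its plate-corrected B-score, at least 3 SD from the plate mean, either direction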;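 also: B-score of the F/F0 ratio slope over 7 to 12 s after thallium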
Target sequence (P48048 whole entry, looked up): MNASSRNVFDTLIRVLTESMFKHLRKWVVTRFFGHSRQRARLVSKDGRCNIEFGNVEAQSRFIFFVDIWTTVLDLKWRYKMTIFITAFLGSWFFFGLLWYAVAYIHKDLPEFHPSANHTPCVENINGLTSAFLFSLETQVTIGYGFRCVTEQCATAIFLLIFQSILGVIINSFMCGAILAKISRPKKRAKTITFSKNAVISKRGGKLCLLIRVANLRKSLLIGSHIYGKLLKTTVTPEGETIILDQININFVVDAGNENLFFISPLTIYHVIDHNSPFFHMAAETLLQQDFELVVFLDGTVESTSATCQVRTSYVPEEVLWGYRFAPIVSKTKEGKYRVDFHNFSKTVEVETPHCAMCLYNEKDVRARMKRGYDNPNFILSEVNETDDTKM
ROMK retest = retested hit modulating human ROMK potassium channel. shares compounds with ROMK primary. 3,000 compounds, 54% hits. normalized thallium flux (F/F0 slope) at 10 µM. ROMK thallium flux, fluorescence ratio; active compounds read low;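 active = Flux at 10 µM at least 3 SD below or above vehicle control mean in one or both replicates; inconclusive = no clear call, values can overlap the other calls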
Active calls of the source: *; ? = inconclusive; / = not tested or not shown. A selection: hits, their analogues and other compounds. The true share with any hit is near 3%.

SMILES	Insulin prom inh	Measles CPE	sdo1 growth	ROMK primary	ROMK retest
Cc1cccc(C(=O)NCC(=O)N2CC(=O)Nc3ccccc32)c1	3.7	/	/	0.158	/
Cc1nc2ccc(NC(=O)c3cccc(S(=O)(=O)N4CC(C)OC(C)C4)c3)cc2s1 (configuration not stated)	11.4	0.2	0.82	-0.101	/
CC(=O)c1ccc(NC(=O)Nc2ccc3c(c2)N(C)C(=O)CS3)cc1	/	14.3	-0.07	-0.0856	/
Cc1ccc2occ(C3N[C@H](C(=O)O)CS3)c(=O)c2c1 (some centres not stated)	28.9	1.0	-0.78	/	/
Cc1sc(NC(=O)c2ccccc2)c(C(c2ccc(Cl)cc2)N2CCN(CCO)CC2)c1C (configuration not stated)	0.0	4.8	-1.03	-2.41*	0.0714
N=C1C(c2nc3ccccc3s2)=C(O)CN1Cc1ccccc1	16.3	9.2	-1.44	-0.0407	/
COc1ccc(NS(=O)(=O)c2cccc(-c3n[nH]c(=S)n3Cc3ccccc3)c2)cc1	-116.7	/	/	0.0317	/
C=CCNC(C(=O)Nc1cccc(OC)c1)c1ccccc1 (configuration not stated)	6.7	/	/	-0.289	/
Cc1ccccc1OCC(O)CN(Cc1ccccc1O)C1CCCCC1 (configuration not stated)	/	/	/	-1.43	/
N#Cc1c(NC(=O)CCN2C(=O)c3ccccc3C2=O)oc(-c2ccccc2)c1-c1ccccc1	41.9	1.7	0.91	0.939	/
O=C1CCCC(O)=C1C(C#Cc1ccccc1)C1=C(O)CCCC1=O	-29.0	23.8	-0.34	-3.76*	0.0626*
Cc1ccc(NC(=S)NNC(=S)Nc2ccc(C)cc2C)cc1	/	/	/	5.33*	0.0866
CCCCn1cnc2c(c(-c3ccccc3)c(-c3ccccc3)n2Cc2ccco2)c1=N	/	/	/	/	0.03*
COc1ccc(C(=O)Nc2ccnc(-c3cccnc3)n2)cc1	15.4	/	/	4.37*	0.104*
Cc1ccccc1-n1sc2cc(F)ccc2c1=O	-123.5	/	/	-4.71*	0.0567*
O=C(Nc1ccc2oc(=O)ccc2c1)c1cc([N+](=O)[O-])ccc1N1CCOCC1	/	/	/	-7.29*	0.0311*
CCCCOC(=O)CSC1=C(C#N)C(c2cccnc2)C(C(=O)OCC)=C(c2ccccc2)N1 (configuration not stated)	/	/	/	-3.38*	0.0668*
O=C(CCl)N(c1ccccc1)c1ccccc1	/	/	/	-5.4*	0.0533*
CCCCN1C(=O)C2C(c3ccc(OC)cc3O)NC(CC(C)C)(C(=O)O)C2C1=O (configuration not stated)	/	16.5	-0.58	/	0.0804
CC(=O)N1N=C(N)SC1(C)C	11.6	/	/	1.14	/
CCC(C)NC(=O)CSc1nc2c(sc3ccccc32)c(=O)n1CCCN1CCOCC1 (configuration not stated)	15.5	17.2	-0.07	2.61*	0.0762
NC(=O)c1sc2nccc(Nc3ccccc3)c2c1N	-26.3	3.5	0.22	/	0.0598*
CC12C(=O)N(Cc3ccco3)C(=O)C1C1c3ccccc3C2c2ccccc21 (configuration not stated)	/	13.4	-0.33	-1.49	/
O=C(c1ccccc1)c1cc([N+](=O)[O-])ccc1N1CCOCC1	/	4.5	0.25	/	/
N#CC1=C(N)Oc2c(ccc3cccnc23)C1c1cccnc1 (configuration not stated)	-51.9	5.0	0.32	3.6*	?
SMILES	Insulin prom inh	Measles CPE	sdo1 growth	ROMK primary	ROMK retest
CC(C)(C)C1CCC(=NOC(=O)c2ccc(F)cc2)CC1 (configuration not stated)	0.0	/	/	-0.0805	/
CCOc1ccc(NC(=O)CCN2CCN(S(=O)(=O)c3cc(Cl)ccc3OC)CC2)cc1	38.5	5.1	-0.11	-2.41*	0.0616*
COc1cccc(NS(=O)(=O)c2ccc(NC(C)=O)cc2)c1	22.2	17.6	1.2	-2.14*	0.0795
CCOc1ccc(CN2CCC(C(=O)N3CCN(c4ccccc4F)CC3)CC2)cc1OC	-74.1	18.6	0.68	-0.479	/
Fc1ccc(C2=NNC(=NCc3ccccc3)SC2)cc1F	-28.6	/	/	-2.97*	?
O=C(NCc1ccco1)C(=O)NCC(c1ccco1)N1CCOCC1 (configuration not stated)	/	/	/	-0.000525	/
Cc1ccc2nc(NCCO)nc(-c3ccccc3)c2c1	-43.8	13.0	-0.1	/	0.0748
Cc1ccc(CSC2=CS(=O)(=O)c3ccccc3N2)cc1	-40.9	9.9	0.33	/	/
CCOc1ccc(C(=O)/C=C/Nc2ccc(S(=O)(=O)Nc3onc(C)c3C)cc2)cc1	-137.5	10.2	0.17	2.75*	0.0887
CCc1cc(SC#N)cc(CC)c1NC(=O)CCl	0.0	7.3	-0.44	-3.57*	0.0472*
O=C(CNC(=O)c1ccc(S(=O)(=O)N2CCCCC2)cc1)N/N=C/c1ccco1	-114.3	/	/	-0.545	/
COc1ccccc1N1CCN(C2CCN(S(=O)(=O)c3ccc4ccccc4c3)CC2)CC1	-17.6	2.1	-0.67	/	/
CS/C(=N\S(=O)(=O)c1cccs1)NC(=O)CSc1nc2ccccc2s1	3.2	1.3	0.18	/	/
O=C1C=C(NC(=O)Nc2ccc(Cl)c(Cl)c2)CCC1	/	/	/	-0.337	/
COc1ccc(N2CCN(C(=O)c3ccc(NS(=O)(=O)c4ccc(F)c(F)c4)cc3)CC2)cc1	0.0	20.1	0.52	-0.0151	/
